# From PubChem BioAssay
# GDH-TPI counter-1: GDH-TPI coupled enzyme inhibition counter-screen; inhibition, % at 4.8 µM; GDH-TPI coupled enzyme counterscreen, NADH absorbance; AID 588335; 360,000 tested, 1.2% active; in the data active means inhibition above about 30%;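 further: 0% = DMSO wells and 100% = wells lacking the enzyme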
# CCHFV vOTU inh: CCHFV vOTU protease inhibition; Pep-AMC fluorescence; inhibition, % at 11.5 µM; 370,000 tested, 0.55% active; AID 651958; in the data active means inhibition above about 30%; further: 0% = vehicle wells with enzyme and 100% = no enzyme wells
# SARS 3CLpro inh: SARS-CoV 3CLpro protease inhibition. P0C6X7. recombinant SARS-CoV 3CLpro, quenched FRET peptide cleavage. inhibition, % at 6 µM. 290,000 tested, 0.14% active. AID 1706; in the data active means inhibition above about 12%
# FBA Mtb inh: inhibitors of M. tuberculosis fructose-bisphosphate aldolase. P9WQA3. purified M. tuberculosis FBA, fluorescence read-out. inhibition, % at 1 µM. 360,000 tested, 2.3% active;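 further: 0% = vehicle and 100% = reference inhibitor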
# Target sequence (P9WQA3 whole entry, looked up): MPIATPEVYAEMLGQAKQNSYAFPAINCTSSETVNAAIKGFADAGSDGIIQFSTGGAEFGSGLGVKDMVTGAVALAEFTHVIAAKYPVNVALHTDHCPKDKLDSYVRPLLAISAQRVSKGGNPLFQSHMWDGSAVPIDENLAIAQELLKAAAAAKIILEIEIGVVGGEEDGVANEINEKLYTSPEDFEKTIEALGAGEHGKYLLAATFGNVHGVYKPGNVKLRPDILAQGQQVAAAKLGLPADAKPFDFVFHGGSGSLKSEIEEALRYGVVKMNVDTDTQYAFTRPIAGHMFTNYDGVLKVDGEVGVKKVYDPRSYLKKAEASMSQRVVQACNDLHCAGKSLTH
# DUSP3 inh: DUSP3 (human) phosphatase inhibition; P51452; recombinant VHR phosphatase, pNPP absorbance; inhibition, % at 13.3 µM; 290,000 tested, 0.52% active; in the data active means inhibition above about 50%
# Target sequence (P51452 whole entry, looked up): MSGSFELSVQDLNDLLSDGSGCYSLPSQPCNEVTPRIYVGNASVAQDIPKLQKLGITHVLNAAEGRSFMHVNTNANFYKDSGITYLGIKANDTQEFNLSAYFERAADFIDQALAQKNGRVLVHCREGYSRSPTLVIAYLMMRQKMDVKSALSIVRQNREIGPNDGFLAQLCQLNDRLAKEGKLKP
# RecA intein inh: Mtb RecA intein splicing inhibition; cell-free RecA intein splicing, fluorescence; inhibition, % (concentration not given with the values); 290,000 tested, 0.75% active; in the data active means inhibition above about 30%;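 further: 0% = vehicle wells and 100% = reference inhibitor control wells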
# Mtb FBA inh conf: confirmation of M. tuberculosis fructose-bisphosphate aldolase inhibitors; purified M. tuberculosis FBA, fluorescence read-out; 5,600 tested, 78% active; inhibition, % at 1 µM; shares compounds with FBA Mtb inh; AID 651616;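 further: 0% = vehicle wells and 100% = reference inhibitor wells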
# GDH-TPI counter-2: inhibits GDH-TPI coupling enzymes, flagging Mtb FBA hits; shares compounds with FBA Mtb inh; GDH-TPI coupled enzyme counterscreen, fluorescence; inhibition, % at 1 µM; 5,600 tested, 81% active; AID 652141; in the data active means inhibition above about 10%
# Numbers without * were called inactive; i = inactive; . = not tested or not shown; + = active, no number. Hits are enriched below; roughly 4.7% of the tested compounds scored in any of these assays. Unless noted, no stated cut-off is given here; in the data, active means inhibition above about 27%; inactive means the rest.
SMILES,GDH-TPI counter-1,CCHFV vOTU inh,SARS 3CLpro inh,FBA Mtb inh,DUSP3 inh,RecA intein inh,Mtb FBA inh conf,GDH-TPI counter-2
COCC(=O)Nc1c(C(=O)Nc2ccc3c(c2)OCO3)oc2ccccc12,7.8,4.8,1.9,3.9,10.8,-15.6,.,.
CC(=O)c1cc(-c2ccccc2)n(CC(=O)NCc2ccc(F)cc2)c1C,.,-2.8,.,.,.,.,.,.
COc1cccc(/C=C/C(=O)OCC(=O)NCCc2ccccc2)c1,-8.0,1.2,1.2,27.8*,9.1,-3.8,+,181.7*
CCSc1ncc(/C=N/Nc2ccc([N+](=O)[O-])cc2)n1C,4.1,3.2,6.9,-19.1,-1.1,-3.4,.,.
COCCNC(=O)C1Cc2c(-c3cccc(NC(C)=O)c3)ccnc2O1 (configuration not stated),1.8,4.0,.,3.0,.,.,.,.
O=C(c1ccc2nc(-c3ccccc3)c(-c3ccccc3)nc2c1)N1CCCCC1,14.6,-30.6,2.8,33.5*,-1.3,10.7,92.6*,63.5*
Cc1cc(Oc2cccnc2)ccc1NC(=O)CCc1c[nH]c2ccccc12,.,-0.1,.,.,.,.,.,.
C=C1CCc2c([nH]c3ccc(OCC(C)C)cc23)C1=O,15.1,6.8,0.6,0.7,2.4,-2.5,.,.
O=C(c1cc(-c2ccc(Cl)s2)nc2ccccc12)N1CCCC1,10.3,-1.8,-2.3,57.8*,5.4,-1.1,154.6*,143.7*
Cc1ccc2oc(C(=O)NCc3ncc(C)[nH]3)c(C)c2c1,1.7,2.1,4.2,1.3,30.2,5.1,.,.
Cc1ccc(S(=O)(=O)Nc2cc(-c3ccccc3)nn2C)cc1,-3.8,-8.0,0.3,1.1,27.7,3.1,.,.
O=C(Nc1ccc2c(c1)OCO2)[C@@H]1[C@@H]2C(=O)N(C3CCCCC3)C(=O)[C@@H]2C2c3ccccc3C=CN21 (some centres not stated),.,23.5,0.4,.,9.1,6.9,.,.
CCOC(=O)CC(=O)CSc1nc2c(cc1C#N)CCC2,1.4,-7.0,-4.5,31.3*,34.5,-5.2,80.1*,64.9*
C[C@H]1CCC[C@H](O)CC(=O)c2c(O)cc(O)cc2CC(=O)O1,.,5.8,.,.,.,.,.,.
CC(C)(C)Nc1c2ccccc2nc2ccccc12,-5.3,-92.4,-1.4,42.2*,.,16.4,94.2*,70.7*
COc1cccc2sc3cc(NCc4ccc5c(c4)OCO5)ccc3c(=O)c12,39.4*,-35.8,.,53.4*,.,.,22.9,19.1*
CCOc1ccc(/C=N/NC(=S)NC2CC3CCC2C3)cc1 (configuration not stated),0.8,4.5,-0.9,30.6*,-4.8,-1.1,-2.9,-3.7
Fc1ccc(-n2c(-c3cccs3)nc3nc4ccccc4nc32)cc1,4.4,-41.4,4.7,80.8*,-2.5,-16.1,0.3,-4.3
Cc1ccc(C(=O)N2CCN(c3ccc(N4CCOCC4)nn3)CC2)cc1,-6.5,-38.8,.,37.4*,.,-2.8,+,+
N#CC(C(=O)Nc1cccc(Cl)c1)=C1Nc2ccccc2N1,30.4,-3.2,1.0,0.3,1.4,0.2,.,.
Cc1ccc2c(c1)N(CC(=O)N1CCCC1)C(=O)C(C)O2 (configuration not stated),-11.4,-11.0,0.1,3.7,-2.9,-2.7,.,.
Cc1nn(-c2ccccn2)c2nc(-c3cccs3)cc(C(=O)N3CCOCC3)c12,31.1*,-175.2,1.6,104.7*,18.9,0.6,58.9*,58.7*
CCOC(=O)Cc1c(C)nc2c(-c3ccccc3)c[nH]n2c1=O,18.8,-5.9,-1.6,85.5*,23.8,-0.3,175.6*,172.5*
CCOC(=O)Cn1ccc2cc(S(=O)(=O)N3CCCC3)ccc21,13.3,11.9,.,1.6,.,.,.,.
CCN(CC)C(=O)COc1ccc2c3c(c(=O)oc2c1C)CCCC3,10.4,-24.3,-1.4,63.7*,-3.8,0.0,+,+
SMILES,GDH-TPI counter-1,CCHFV vOTU inh,SARS 3CLpro inh,FBA Mtb inh,DUSP3 inh,RecA intein inh,Mtb FBA inh conf,GDH-TPI counter-2
Cc1ccc2nc(-c3ccc(NC(=O)CCN4C(=O)c5ccccc5C4=O)cc3)sc2c1,9.6,-85.7,-0.9,96.6*,12.7,-3.2,161.8*,122.2*
CC(=O)c1c(C)nc2ccccc2c1N,16.0,2.1,-5.9,-0.1,3.5,-0.2,.,.
Cc1noc(C)c1S(=O)(=O)N(C)C[C@H]1Oc2c(NS(=O)(=O)c3cn(C)cn3)cccc2C(=O)N([C@H](C)CO)C[C@@H]1C,8.3,2.4,.,3.4,.,.,.,.
Cc1ccccc1/C=C/c1cccc[n+]1C,19.6,-5.1,-1.3,-1.3,1.0,-1.0,.,.
CCN(CC)S(=O)(=O)c1ccc(C(=O)OCC(=O)Nc2ccc(-c3nc4ccc(C)cc4s3)cc2)cc1,17.7,-23.5,-0.8,28.3*,2.6,-1.8,-1.8,-2.5
COc1cccc(S(=O)(=O)N(C)C[C@H]2OCc3cnnn3CCCC(=O)N([C@@H](C)CO)C[C@H]2C)c1,6.6,-6.4,.,-0.5,.,.,.,.
COc1ccc(NC(=S)NC(=O)C2CCCCC2)cc1,4.8,9.2,5.4,-1.0,-3.0,0.0,.,.
Cc1ccc(C(=O)OCCc2c(C)[nH]n(-c3ccccc3)c2=O)cc1,7.5,-5.0,-0.9,2.7,24.7,.,.,.
Cc1ccccc1OCC(=O)NC(=S)Nc1ccc2c3c(cccc13)CC2,11.2,12.0,2.5,5.0,-21.2,1.9,.,.
CNc1nc(-c2ccccc2)c2sccc2n1,17.3,-105.0,.,78.0*,.,.,8.0,-3.8
COCCCn1c(N)c(-c2nc3ccccc3n2C)c2nc3ccccc3nc21,15.5,3.8,1.4,1.6,21.3,-47.2,.,.
O=C(NCc1cc2ccccc2[nH]1)C1CCC(=O)N(CCCN2CCCC2=O)C1 (configuration not stated),4.8,4.8,-4.1,30.0*,-3.6,2.4,62.4*,32.2*
O=C(O)c1ccc(/C=N/n2cc(-c3ccccc3)[nH]c2=S)cc1,9.5,4.1,5.6,37.4*,9.5,0.4,49.6*,38.3*
CCCCNc1c(-c2ccc(OC)c(SC(C)CC)c2)nc2cc(C)ccn12 (configuration not stated),4.0,6.7,.,30.7*,.,.,92.9*,91.1*
CN(C)Cc1c(OC(=O)c2ccc(N)cc2)ccc2ccccc12,9.7,-9.8,.,2.8,.,.,.,.
COC(=O)[C@@]12C[C@@H](CC(=O)N3CCCCC3)C(=O)N(Cc3ccccc3)C1=CCC(C)(C)C2,.,17.3,.,.,.,.,.,.
COc1ccc(-c2cc(C(F)(F)F)n3nc(C(=O)NCc4ccco4)cc3n2)cc1,34.2*,-47.0,0.7,47.0*,-22.1,-5.0,106.4*,79.8*
CCCn1c(=O)[nH]c(=O)c2c1nc(-c1cccs1)n2CCOC,14.6,-28.9,0.3,89.5*,12.9,0.5,+,167.3*
O=S(=O)(NCc1ccc2c(c1)OCO2)c1ccc(F)c(F)c1,-5.6,-3.5,-2.1,-0.5,0.3,1.6,.,.
Cc1cc(C)c2nc3nc(C)c(C)cc3c(N)c2c1,-4.8,-74.2,-4.9,29.3*,9.5,i,76.3*,47.8*
CCOC(=O)[C@]12CCCC=C1N(Cc1ccccc1)C(=O)[C@H](CC(=O)N1CCN(C(=O)C3CC3)CC1)C2,.,10.6,.,.,.,.,.,.
